# Laboratory results published in the supplement of paper PMC12282887.
# ± gives the standard deviation of the averaged measurements.
# Test system: E. coli BW25113 micFp lux reporter
# Assay: promoter activity interaction Z-score (Lux/OD deviation from empty-vector control); higher = stronger promoter induction by the compound
# Experimental: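 E. coli BW25113 (wild type or ΔmarA/ΔsoxS/Δrob) carrying pTU175 luxCDABE promoter reporters was grown in LB in 384-well plates at 37°C with each of 94 compounds at 4 two-fold concentrations, in biological duplicates. Luminescence and OD600 were read every 30 min for 12 h and integrated as AUC over 8 h (0-8 h WT, 1-9 h mutants). Lux AUC was divided by OD AUC; the interaction score is the residual of a Huber robust fit of each promoter against the empty-vector control, then Z-transformed per promoter.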
compound,measurement,setting,value
Cc1c(N)nc([C@H](CC(N)=O)NC[C@H](N)C(N)=O)nc1C(=O)N[C@H](C(=O)N[C@H](C)[C@@H](O)[C@H](C)C(=O)N[C@H](C(=O)NCCc1nc(-c2nc(C(=O)NCCC[S+](C)C)cs2)cs1)[C@@H](C)O)[C@@H](OC1OC(CO)C(O)C(O)C1OC1OC(CO)C(O)C(OC(N)=O)C1O)c1cnc[nH]1 (stereo partly drawn) [Bleomycin],promoter activity interaction Z-score,"0.038 µg/ml, genetic background: wild type",-0.542 ± 0.065
same,promoter activity interaction Z-score,"0.038 µg/ml, genetic background: ΔmarA",-0.018 ± 0.18
same,promoter activity interaction Z-score,"0.038 µg/ml, genetic background: Δrob",-0.0145 ± 0.17
same,promoter activity interaction Z-score,"0.038 µg/ml, genetic background: ΔsoxS",-0.239 ± 0.3
same,promoter activity interaction Z-score,"0.076 µg/ml, genetic background: wild type",-0.384 ± 0.099
same,promoter activity interaction Z-score,"0.076 µg/ml, genetic background: ΔmarA",-0.0986 ± 0.079
same,promoter activity interaction Z-score,"0.076 µg/ml, genetic background: Δrob",-0.0358 ± 0.11
same,promoter activity interaction Z-score,"0.076 µg/ml, genetic background: ΔsoxS",-0.0314 ± 0.21
same,promoter activity interaction Z-score,"0.15 µg/ml, genetic background: wild type",-0.758 ± 0.17
same,promoter activity interaction Z-score,"0.15 µg/ml, genetic background: ΔmarA",0.0263 ± 0.051
same,promoter activity interaction Z-score,"0.15 µg/ml, genetic background: Δrob",0.317 ± 0.023
same,promoter activity interaction Z-score,"0.15 µg/ml, genetic background: ΔsoxS",-0.34 ± 0.014
same,promoter activity interaction Z-score,"0.3 µg/ml, genetic background: wild type",-0.844 ± 0.18
same,promoter activity interaction Z-score,"0.3 µg/ml, genetic background: ΔmarA",-0.0349
same,promoter activity interaction Z-score,"0.3 µg/ml, genetic background: Δrob",-0.227 ± 0.59
same,promoter activity interaction Z-score,"0.3 µg/ml, genetic background: ΔsoxS",-1.55
C[n+]1ccc(-c2cc[n+](C)cc2)cc1 [Paraquat],promoter activity interaction Z-score,"0.64 µg/ml, genetic background: wild type",0.149 ± 0.24
same,promoter activity interaction Z-score,"0.64 µg/ml, genetic background: ΔmarA",1.489 ± 0.0083
same,promoter activity interaction Z-score,"0.64 µg/ml, genetic background: Δrob",1.28 ± 0.4
same,promoter activity interaction Z-score,"0.64 µg/ml, genetic background: ΔsoxS",-0.129 ± 0.0025
same,promoter activity interaction Z-score,"1.3 µg/ml, genetic background: wild type",0.566 ± 0.14
same,promoter activity interaction Z-score,"1.3 µg/ml, genetic background: ΔmarA",2.36 ± 0.1
same,promoter activity interaction Z-score,"1.3 µg/ml, genetic background: Δrob",2.69 ± 0.87
same,promoter activity interaction Z-score,"1.3 µg/ml, genetic background: ΔsoxS",-0.0229 ± 0.11
same,promoter activity interaction Z-score,"2.6 µg/ml, genetic background: wild type",1.23 ± 0.11
same,promoter activity interaction Z-score,"2.6 µg/ml, genetic background: ΔmarA",3.79 ± 0.15
same,promoter activity interaction Z-score,"2.6 µg/ml, genetic background: Δrob",4.57 ± 1.3
same,promoter activity interaction Z-score,"2.6 µg/ml, genetic background: ΔsoxS",-0.156 ± 0.22
same,promoter activity interaction Z-score,"5.1 µg/ml, genetic background: wild type",3.89 ± 0.099
same,promoter activity interaction Z-score,"5.1 µg/ml, genetic background: ΔmarA",5.91 ± 1.2
same,promoter activity interaction Z-score,"5.1 µg/ml, genetic background: Δrob",8.849 ± 0.017
same,promoter activity interaction Z-score,"5.1 µg/ml, genetic background: ΔsoxS",-0.509 ± 0.16
C[C@]12CC[C@H]3[C@@H](CCC4=CC(=O)CC[C@@]43C)[C@@H]1CC[C@@H]2O [Testosterone],promoter activity interaction Z-score,"18 µg/ml, genetic background: wild type",-0.197 ± 0.0038
same,promoter activity interaction Z-score,"18 µg/ml, genetic background: ΔmarA",0.0474 ± 0.038
same,promoter activity interaction Z-score,"18 µg/ml, genetic background: Δrob",-0.0298 ± 0.091
same,promoter activity interaction Z-score,"18 µg/ml, genetic background: ΔsoxS",0.319 ± 0.18
same,promoter activity interaction Z-score,"36.1 µg/ml, genetic background: wild type",-0.14 ± 0.34
same,promoter activity interaction Z-score,"36.1 µg/ml, genetic background: ΔmarA",0.094 ± 0.098
same,promoter activity interaction Z-score,"36.1 µg/ml, genetic background: Δrob",-0.000736 ± 0.15
same,promoter activity interaction Z-score,"36.1 µg/ml, genetic background: ΔsoxS",-0.0287 ± 0.15
same,promoter activity interaction Z-score,"72.1 µg/ml, genetic background: wild type",0.142 ± 0.26
same,promoter activity interaction Z-score,"72.1 µg/ml, genetic background: ΔmarA",0.527 ± 0.063
same,promoter activity interaction Z-score,"72.1 µg/ml, genetic background: Δrob",0.174 ± 0.16
same,promoter activity interaction Z-score,"72.1 µg/ml, genetic background: ΔsoxS",0.257 ± 0.41
same,promoter activity interaction Z-score,"144.2 µg/ml, genetic background: wild type",0.181 ± 0.03
same,promoter activity interaction Z-score,"144.2 µg/ml, genetic background: ΔmarA",0.196 ± 0.089
same,promoter activity interaction Z-score,"144.2 µg/ml, genetic background: Δrob",0.202 ± 0.074
same,promoter activity interaction Z-score,"144.2 µg/ml, genetic background: ΔsoxS",0.625 ± 0.45
